Screening results: PubChem BioAssay, several laboratories
TRPM1 prom inh: inhibitors of MITF-driven TRPM1 promoter in melanoma cells; SK-MEL-5 TRPM1 promoter luciferase, 24 h; inhibition, % at 12.5 µM; 330,000 compounds, 0.83% hits;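 active = mean inhibition across replicates of 60% or more, whatever share of single replicates reaches that level; inconclusive = some that reach 60%, reason not given; inactive = mean inhibition across replicates below 60%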
LMP1 NFkB inh: inhibitors of Epstein-Barr LMP1-induced NF-kappaB reporter | inhibition, % at 12.5 µM | LMP1-induced NF-kappaB luciferase reporter cells, luminescence | 350,000 compounds, 0.69% hits; in the data active = inhibition above about 41%; inconclusive = no clear call, values can overlap the other calls;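 also: 0% = neutral control wells and 100% = reference inhibitor control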
CF NFkB inh: inhibitors of cystic fibrosis induced NF-kB; KKLEB NF-kB-GFP reporter, PAF-induced, GFP fluorescence overnight; inhibition, % at 5 µM; 360,000 compounds, 0.86% hits;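 active = at least 50% inhibition at 5 µM, scaled per plate between neutral and stimulator controls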;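 also: PAF is a Pseudomonas aeruginosa culture filtrate used as stimulus; plate controls were PAF-stimulated DMSO wells for no effect and unstimulated DMSO wells for full effect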
Shn3 3UTR inh: inhibitors of Schnurri-3 3'UTR reporter in osteoblasts | Clone20 osteoblast Shn3 3'UTR firefly luciferase, 24 h | inhibition, % at 12.5 µM | 360,000 compounds, 0.52% hits | AID 588674;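 active = mean inhibition of at least 75% with every replicate also reaching 75%; inconclusive = mean inhibition at least 75% but some replicate below; inactive = mean inhibition below 75%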;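 also: 0% = median of neutral control wells and 100% = pilot-screen positive control compound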
Peg3 prom inh: reduces Peg3 promoter-driven luciferase expression in HeLa. HeLa PEG-Prom luciferase reporter, luminescence, overnight. 360,000 compounds, 1.7% hits. inhibition, % at 20 µM;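 active = inhibition of at least 50% at 20 µM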
KKLEB cytotox: reduces viability of KKLEB cystic fibrosis airway cells | KKLEB CF airway cells viability, ATPlite luminescence, overnight; stronger effect = lower value; cells stimulated with P. aeruginosa culture filtrate | activity change (cytotoxicity), % at 5 µM | 360,000 compounds, 0.36% hits | AID 602141;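 active = corrected activity change at or below -50% at 5 µM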
Numbers without * were called inactive; ? = inconclusive; . = no result shown. An excerpt weighted towards active compounds, which were near 2.9% of everything screened.

SMILES | TRPM1 prom inh | LMP1 NFkB inh | CF NFkB inh | Shn3 3UTR inh | Peg3 prom inh | KKLEB cytotox
Cc1cccc(CN2CCN([C@H]3CS(=O)(=O)N[C@@H]3COCc3ccccc3)CC2)c1 | . | . | 1 | 24 | -30 | -6
CN(C(=O)c1cccc(NC(=O)Cc2cccc(NC(=O)C3CCCN(C(=O)C4CCCCC4)C3)c2)c1)C1CCC1 (stereo not drawn) | 3 | 17 | -13 | -10 | -2 | 11
O=C(O)c1cn2c3c(ccc(Cl)c3c1=O)OCC2 | -2 | 51* | -20 | -10 | 8 | 14
Cc1nc(Nc2nc3c(c(=O)[nH]2)CCC3)nc2ccccc12 | 15 | -20 | 65* | -22 | 86* | -3
COc1ccc(CNc2ncc(-c3ccc(F)cc3)n2C)c2ccccc12 | 53 | 19 | 4 | 35 | 59* | -5
COc1ccc(C(=O)N2CCCc3ccccc32)cc1OC | -16 | -9 | 27 | 1 | 11 | 3
O=c1c2ccccc2c(C=Nc2ccccc2O)c(O)n1-c1nccs1 | 1 | -1 | -52 | 87* | -11 | 12
COc1cc(C)ccc1S(=O)(=O)NC(=O)C1(C)CCN1C(=O)c1ccc(C2CCCCC2)cc1 (stereo not drawn) | . | . | -23 | -2 | -3 | 7
O=C(CSc1ccc(C(F)(F)F)cn1)Nc1ccccc1 | -4 | -23 | 8 | -52 | 9 | -9
O=S(=O)(c1cc(Cl)ccc1Cl)N1CCc2ccccc21 | -7 | 11 | 4 | 16 | 27 | -7
COc1ccc(NC(=O)Cn2nnc(C(=O)NCCc3ccccc3)c2N)c(OC)c1 | -7 | 4 | 19 | -20 | -12 | 7
COc1cc(C(=O)N(C(C)C)C2CCCCC2)cc(OC)c1OC | . | -4 | 18 | 4 | 7 | -5
CCOc1ccccc1Nc1nnc(SCC(=O)N(C)C2CCS(=O)(=O)C2)s1 (stereo not drawn) | -3 | 0 | 29 | -6 | 12 | -6
O=S(=O)(c1cnc(Cl)c(Br)c1)N1CCc2ccccc21 | 3 | 4 | -32 | 8 | 69* | 10
CCN(CC)S(=O)(=O)c1ccc(N=NC2=C(O)CCCC2=O)cc1 | -6 | 63* | -8 | 10 | 3 | 2
CC[C@H](C)C1OC(=O)[C@@H](C)[C@@H](CC)NC(=O)[C@H](C)N(C)C(=O)C(C)(C)C(=O)C(C)NC(=O)[C@H](Cc2ccc(OC)cc2)N(C)C(=O)[C@H](C(C)C)N(C)C(=O)CNC(=O)[C@H](CC(C)C)N(C)C(=O)CNC1=O (stereo partly drawn) | . | . | 96* | 70 | 92* | -94*
CC(C)(C)c1ccc(NC(=O)CON=C(N)c2ccccc2)cc1 | -7 | -7 | 1 | 5 | -5 | 12
CCCOc1ccc(F)cc1-c1cc(C(=O)NCc2cccc(Cl)c2)[nH]n1 | . | . | 0 | 12 | -6 | -6
COC(=O)c1nn(-c2ccc(-c3ccccc3)cc2)cc1O | 73* | 5 | -8 | 46 | -32 | 6
Cc1cc(C(=O)COC(=O)c2ccc3c(c2)OCO3)c(C)n1Cc1cccs1 | -18 | -16 | -1 | -4 | -291 | 1
O=c1c2ccccc2sn1-c1ccccc1 | -5 | -4 | 1 | 16 | 65* | -13
COc1cc(CC(=O)N(c2ccccc2)c2nc(C)cs2)cc(OC)c1OC | 12 | 52* | -12 | 3 | -9 | 3
COc1ccc(OCCCC(=O)NC(C)c2ccccc2)cc1 (stereo not drawn) | -4 | 8 | 12 | 2 | 16 | 2
COc1cc(N(C(=O)Cc2cccs2)C(C(=O)NC2CCCCC2)c2ccc(C)cc2)ccc1-n1cnnn1 (stereo not drawn) | 1 | 5 | 67* | 21 | 3 | -56*
CCSC1OC(C(COC(C)=O)OC(C)=O)C(OC(C)=O)C1NC(C)=S (stereo not drawn) | 0 | 8 | -10 | -8 | 15 | -13
SMILES | TRPM1 prom inh | LMP1 NFkB inh | CF NFkB inh | Shn3 3UTR inh | Peg3 prom inh | KKLEB cytotox
Cc1ccc(OC(C)C(=O)N2CCc3ccccc32)c([N+](=O)[O-])n1 (stereo not drawn) | . | -3 | 5 | 6 | 6 | -6
Cc1ccc(OC(=O)CN2C(=O)c3ccccc3C2=O)cc1C | -2 | 5 | -20 | 11 | -7 | 10
CCc1nc2ccc(C(=O)NCCCN3CCCC3=O)cn2c1N(CC)CCOC | . | . | -14 | -2 | -6 | 4
Cc1cccc(C)c1NC(=O)Cn1nnc(-c2ccc(CN3CCC(C)CC3)cc2)n1 | -5 | -4 | -4 | 38 | 0 | 7
O=C(NNC(=O)c1ccncc1)Nc1ccc(N=Nc2ccccc2)cc1 | -42 | -39 | -10 | -47 | -200 | -21
N=C(N)SCc1cn(-c2ccccc2)nc1-c1ccc(Br)cc1 | 59 | -44 | 16 | ? | 108* | -5
CC(C)Cn1nc(C(=O)Nc2nnc(C3CC3)s2)c2ccccc2c1=O | 6 | 1 | -18 | 0 | 7 | -4
O=C(NCCCNC(=O)c1ccco1)c1ccc(Cl)c(Cl)c1 | 7 | -6 | 5 | 9 | 53* | 5
Cc1ccc2nc(-c3ccc(N)cc3)sc2c1 | 14 | 24 | -53 | 11 | -55 | -56*
Nc1ncnc2c1ncn2[C@@H]1O[C@H](C(=O)N[C@H](CO)Cc2ccc(O)cc2)[C@@H](O)[C@H]1O | . | . | -15 | 24 | 3 | 4
Cc1c(C(=O)NC2CC(C)(C)NC(C)(C)C2)oc2c(Cl)cccc12 | . | -10 | 25 | 1 | -4 | -5
CC1Cc2ccccc2N1S(=O)(=O)c1cccc(C(=O)NCCCO)c1 (stereo not drawn) | -5 | 3 | -12 | 18 | 11 | 12
Cc1ccc(-c2nc(N/N=C/c3ccncc3)c3ccccc3n2)cc1 | -6 | 2 | -28 | 41 | -23 | -95*
CN1CCN(c2ccc(NC(=S)NC(=O)c3cccc4ccccc34)cc2)CC1 | 64* | -11 | -31 | 6 | 69* | 0
Cc1ccc(C(C[N+](=O)[O-])n2nc(C)cc2C)cc1 (stereo not drawn) | 55 | 11 | 0 | -3 | 28 | -8
COc1ccc(O)c(/C=N/NC(=O)c2ccc(CSc3nc(C)cc(C)n3)cc2)c1 | . | 31 | 15 | 88* | 38 | -4
CCN1CCN(Cc2ccc(NC(=O)c3cc(NC(=O)c4cncc(-c5cccs5)c4)cc(OC)c3)cc2C(F)(F)F)CC1 | . | -7 | 35 | 98* | 31 | -16
Cc1ccc(S(=O)(=O)N2CCCN(C(=O)c3ccc(-n4nccc4C)cc3)CC2)cc1 | 2 | 3 | 27 | -10 | 5 | 13
